High-throughput results: PubChem, National Center for Advancing Translational Sciences (NCATS)
Hits are enriched below; roughly 2.5% of the tested compounds scored in any of these assays.
D2 antagonist – D2 dopamine receptor (human) antagonism; P14416; HEK293 TREx D2 cells, calcium flux, dopamine EC80; inhibition, % at 10 µM; hit rate 2% among 340,000; in the data active means inhibition above about 30%; inactive means below that, where a call was filed
Target sequence (P14416 whole entry, looked up): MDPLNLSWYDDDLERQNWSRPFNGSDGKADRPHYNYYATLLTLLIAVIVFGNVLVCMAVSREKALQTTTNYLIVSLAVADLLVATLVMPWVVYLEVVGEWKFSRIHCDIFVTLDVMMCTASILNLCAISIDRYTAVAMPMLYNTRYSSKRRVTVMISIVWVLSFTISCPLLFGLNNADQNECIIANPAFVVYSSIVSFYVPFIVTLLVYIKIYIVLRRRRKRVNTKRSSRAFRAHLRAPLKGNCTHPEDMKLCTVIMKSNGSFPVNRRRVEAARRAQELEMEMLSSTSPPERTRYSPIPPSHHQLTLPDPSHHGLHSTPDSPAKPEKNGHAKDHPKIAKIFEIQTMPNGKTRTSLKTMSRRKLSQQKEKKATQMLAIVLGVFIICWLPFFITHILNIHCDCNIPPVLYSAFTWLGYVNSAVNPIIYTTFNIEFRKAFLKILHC
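In this primary screen, negative modulation is detected by tracking calcium flux after an EC80 dopamine challenge in inducible HEK293 T-REx D2 cells preexposed to test compound for 180 s.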
D2 PAM-1 – positively modulates the human D2 dopamine receptor allosterically | HEK293 T-REx D2, calcium flux, EC20 dopamine potentiation | potentiation, % at 10 µM | hit rate 0.34% among 340,000 | AID 485347;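 active means potentiation over 3 SD above the plate norm, cut at about 30% in these data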
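Cells plated with tetracycline inducer and held overnight at 30 C; calcium dye loaded 30–90 min at room temperature; baseline taken, compound added and read 180 s; EC20 dopamine then added and read 180 s.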
Apoferritin bind – binds horse apoferritin like a general anesthetic. Potency, µM (doses to about 77.5 µM), hits mostly inhibitors. hit rate 0.074% among 350,000. AID 485281. P02791. apoferritin/1-aminoanthracene competitive binding, fluorescence; active means well fitted inhibition curve with a large enough effect; inconclusive means small, poorly fitted or top-dose-only effect; inactive means no such curve, though single readings can be large or run the other way; further: nearly all actives have a fitted effect of over 20% in size
Target sequence (P02791 2-175 limits assumed): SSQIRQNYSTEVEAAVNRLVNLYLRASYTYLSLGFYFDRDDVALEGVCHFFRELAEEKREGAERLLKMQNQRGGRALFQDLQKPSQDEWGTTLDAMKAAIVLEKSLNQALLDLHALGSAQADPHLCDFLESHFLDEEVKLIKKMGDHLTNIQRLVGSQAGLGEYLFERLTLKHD
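Horse-spleen apoferritin (10 uM) in 50% saturated 1-aminoanthracene in PBS was incubated 10 min at room temperature with compound. Fluorescence (ex 380, em 535 nm) was normalized to free and bound 1-AMA, with concentration-response fitted by a four-parameter Hill equation.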
D2 ag-1 – activates the human D2 dopamine receptor | AID 485358 | hit rate 0.53% among 340,000 | P14416 | activation, % at 2 µM | HEK293 T-REx D2 cells, calcium flux agonist mode;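 active means activation over 3 SD above normal in the single-dose calcium agonist read, cut at about 30% in these data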
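Tetracycline-induced HEK293 T-REx cells with force-coupled D2 receptor, plated overnight at 30 C, loaded with no-wash calcium dye. After a 10 s baseline, compound was pin-added and calcium flux read kinetically for 180 s; calcium rises flagged agonists.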
D2 PAM-2 – potentiates the human D2 dopamine receptor allosterically; P14416; DiscoveRx D2 beta-arrestin cells, luminescence, 90 min; 100% = 57 uM dopamine signal; potentiation, % (no concentration beside the values); hit rate 0.23% among 360,000; in the data active means potentiation above about 50%; inconclusive means mostly about 30% to 49%
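PathHunter beta-arrestin assay in DiscoveRx D2 cells. Compounds were added with an EC20 of dopamine (50 nM final) for 90 min at 37 deg C. Luminescence was read 1 h after detection reagent, with 57 uM dopamine as the EC100 control.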
D2 ag-2 – agonists of human D2 dopamine receptor (beta-arrestin); AID 624465; hit rate 0.084% among 360,000; P14416; activation, % (no concentration beside the values); DiscoveRx PathHunter D2 beta-arrestin, luminescence, 90 min; 100% = 57 uM dopamine signal; in the data active means activation above about 40%; inconclusive means between about 15% and that limit
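Agonist mode: compounds alone added to overnight-plated D2 PathHunter cells for 90 min at 37 C, with 57 uM final dopamine (EC100) defining full response. Beta-arrestin recruitment detected by chemiluminescent reagent, read after 1 h at ambient temperature.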
Numbers stand for hits; 0 = inactive; ? = inconclusive; - = no result shown; ! = not active in a repeat.

SMILES	D2 antagonist	D2 PAM-1	Apoferritin bind	D2 ag-1	D2 PAM-2	D2 ag-2
CC(=O)c1c(-c2ccccc2)c2cc(Cl)ccc2[nH]c1=O	75	0	0	0	0	0
COc1ccc(C(=O)Nc2nc(C)c(C(C)=O)s2)cc1S(=O)(=O)N1CCOCC1	30	0	-	0	0	0
N#C/C(=C\C1CC=CCC1)c1nc2ccccc2[nH]1 (stereo unspecified)	0	0	?	0	0	0
Cc1nc2n(c(=O)c1CCN1CCC(c3noc4cc(F)ccc34)CC1)CCCC2	86	-	0	-	-	-
Cc1cc(N/N=C/c2cccc(Br)c2)nc2ccccc12	0	0	0	0	0	0
O=C(CN1CCc2ccccc2C1)Nc1ccccc1Cl	61	0	0	31	0	0
CCCN1C(=O)/C(=C/c2c(N3CCNC(=O)C3CC(=O)OCC)nc3c(C)cccn3c2=O)SC1=S (stereo unspecified)	0	0	0	80.9	0	0
Cc1ccc(N(Cc2ccccc2)C(=O)c2ccc(F)c(S(=O)(=O)N3CCOCC3)c2)cc1	59	0	-	0	0	0
Cc1ccccc1CNC(=O)c1ccc(-n2c(C)cc3c2CCCC3)cc1	-	0	0	0	-	-
O=S(=O)(c1cc(Cl)cc(Cl)c1)N1CCCC1c1nc2ccccc2s1 (stereo unspecified)	0	43	0	0	0	0
O=C(NCCNC(=O)c1ccco1)c1ccc(Cl)c(Cl)c1	0	0	0	0	0	0
Cc1csc(=N)n1-c1ccc(Cl)cc1	0	0	11µM	0	0	0
Cc1ccc(C)c(Cn2c(=O)c3c(nc4n3CCN4c3ccc(F)cc3)n(C)c2=O)c1	-	0	0	0	-	-
Cn1c(C(=O)NCCCN2CCc3ccccc3C2)cc2c(=O)n(C)c3ccccc3c21	81	0	0	0	0	0
O=C(CNc1cccc([N+](=O)[O-])c1)N/N=C/c1ccc(F)cc1	0	0	?	0	0	0
CN1CCN(C(=O)CCN2C(=O)/C(=C/c3cccc(Br)c3)SC2=S)CC1	31	0	0	0	0	0
Cc1nc2c3ccccc3nc(NNC(=O)CCC(=O)N3CCN(c4ccccc4)CC3)n2n1	0	0	0	31!	0	0
Cc1cc(O)c2c(C)c(CC(=O)N3CCN(C(=O)C4COc5ccccc5O4)CC3)c(=O)oc2c1 (stereo unspecified)	0	0	0	0	0	0
COc1ccc(S(=O)(=O)Nc2ccc(S(=O)(=O)Nc3nccs3)cc2)cc1	50	0	0	0	0	0
Cc1cc(C)c(NC(=O)CN(C)S(=O)(=O)c2ccc3c(c2)n(C)c(=O)c(=O)n3C)c(C)c1	0	75	0	0	0	0
COc1ccccc1NS(=O)(=O)c1cc(C(=O)NCc2cccnc2)ccc1C	0	0	-	0	0	0
COc1ccc2c(c1)NC1(O)c3ccccc3C(=O)C21O (stereo unspecified)	32	0	0	0	0	0
CC(NC(=O)C1CCN(C(=O)N2CCOc3ccccc32)CC1)c1ccccc1 (stereo unspecified)	-	0	16µM	0	-	-
Cc1ccc(N2C(=O)N3[C@H](c4ccc(F)cc4)[C@@H]4C(=O)N(C5CCCCC5)C(=O)[C@@H]4[C@]3(Cc3ccccc3)C2=O)cc1	-	-	0	-	0	0
COc1ccc(CN2CCn3ncc(C(=O)Nc4cc(C)cc(C)c4)c3C2=O)cc1	38	0	0	0	0	0
SMILES	D2 antagonist	D2 PAM-1	Apoferritin bind	D2 ag-1	D2 PAM-2	D2 ag-2
O=C(Nc1nnc(-c2ccccc2)o1)c1nc2ccccc2s1	0	0	0	43.9	0	0
O=C(NC(c1ccc(Cl)cc1)c1cnccn1)C1CCN(Cc2ccc(Oc3ccccc3)cc2)CC1 (stereo unspecified)	-	-	-	-	0	0
CCn1c(=O)c(C(=O)NNC(=O)c2cccc(Cl)c2)c(O)c2ccccc21	0	45	0	0	0	0
COc1ccc(NC2c3ccccc3C(=O)N2c2ccccn2)cc1 (stereo unspecified)	41	0	0	0	0	0
Cc1cc(C)c(S(=O)(=O)Nc2ncn[nH]2)c(C)c1	0	0	0	0	0	0
Cc1ncc(CSCC(=O)Nc2cc(C(F)(F)F)ccc2Cl)c(CO)c1O	-	0	0	-	0	0
COc1cc(-c2nnc(NC(=O)CCS(=O)(=O)c3ccc(F)cc3)o2)cc(OC)c1OC	0	0	-	0	0	0
O=C1CCC(c2ccccc2)N1C(=O)c1cccnc1 (stereo unspecified)	0	38	0	0	0	0
COc1ccc(C2=NN(C(=O)CSc3nc(=O)n4cccc(C)c4n3)C(c3ccc(C)cc3)C2)cc1 (stereo unspecified)	34	0	-	0	0	0
Cc1oc(-c2cccs2)nc1CN1CCC(c2ccccc2)CC1	83.3	0	0	0	0	0
O=C(NCC(c1ccco1)N1CCN(c2ccccc2F)CC1)C(=O)NC1CCCC1 (stereo unspecified)	0	0	-	0	0	0
O=C(O)/C(=C\c1cccc(F)c1)c1ccc(S(=O)(=O)N2CCCCC2)s1	0	0	0	0	0	0
Cc1ccccc1/C=C\c1nc2ccccc2c(=O)[nH]1	33	0	0	0	0	0
Cc1cc(N2CCCC2)ccc1/C=C1/C(=O)N(C)C(=S)N1C	59	0	0	0	0	0
O=C(CCN1C(=O)S/C(=C\c2ccccc2)C1=O)N1CCCCC1	35	0	0	0	0	0
c1ccc(N=C(c2cccs2)N2CCOCC2)cc1	32	0	0	0	0	0
Cc1cc(NC(=O)CCC(=O)N(Cc2ccco2)C2(C(=O)NC3CCCCC3)CCN(C)CC2)no1	0	0	0	0	0	0
COc1ccccc1C1C(C(C)=O)=C(C)N=c2s/c(=C\c3cc(OC)c(OC)c(OC)c3)c(=O)n21 (stereo unspecified)	0	32	0	0	0	0
CCNC(=O)C1CCCN(C(=O)c2c(-c3ccccc3)noc2C)CC1 (stereo unspecified)	-	-	-	-	0	0
O=C(COC(=O)c1ccccc1)c1ccc(S(=O)(=O)N2CCCCC2)cc1	0	0	-	0	0	0
Cc1ccc([N+](=O)[O-])c(OCCN2CCC(Cc3ccccc3)CC2)c1	68	0	0	0	0	0
CCCCc1ccc(NC(=S)NCCc2ccc(F)cc2)cc1	30.5	0	0	0	0	0
CN=C1NN=C(c2cc(C)n(-c3c(C)n(C)n(-c4ccccc4)c3=O)c2C)CS1	0	0	0	0	0	0
CC(=O)Nc1ccc(NC(=O)CCn2cnnn2)cc1	0	0	0	0	0	0
CC(C)COP(=O)(OCC(C)C)C(O)c1ccc(F)cc1 (stereo unspecified)	0	0	0	0	0	0
CC(C)[C@H](NC(=O)OC(C)(C)C)c1nnc(S(=O)(=O)Cc2c(F)cccc2Cl)o1	0	0	?	0	0	0
